Where “and” joins values, the source holds several entries; their conditions need not be identical. Equal entries are not always repeated. Some compounds were tested as several samples or in several runs, with calls that do not always agree. Calls of active or inactive are those of the source. How the source made its calls: active means hit-call score of the fitted dose curve at least 0.9, where 1 is the maximum; inactive means score below 0.9.
Assays:
[1] = ATG_ERE_CIS: Attagene CIS-FACTORIAL HepG2 Assay for Estrogen Response Element (ERE) (AID 2282940); conditions: HepG2 ERE cis-reporter, Attagene RNA transcript; actives raise or lower the signal
Summary of the method: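 Transient MRTU transfection of human HepG2; cis-element promoters; 24 h dosing; total RNA → RT (oligo dT) → PCR → 6-FAM primer extension → HpaI digest → CE fluorescence. Bidirectional fit, DMSO baseline.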

[2] = ATG_Ets_CIS: Attagene CIS-FACTORIAL HepG2 Assay for human Erythroblast Transformation Specific (ETS) (AID 2282941); conditions: HepG2 ETS cis-reporter transcription, actives raise or lower the signal
Summary of the method: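 Human HepG2 hepatoma cells were transiently transfected with promoter-driven reporter constructs and treated for 24 hours. Reporter transcripts were quantified by RT-PCR with fluorescent primer extension; bidirectional curve fitting used DMSO as reference.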

[3] = molecular target: Hepatocyte nuclear factor 3-beta (Homo sapiens) (UniProt Q9Y261); experiment: ATG_FoxA2_CIS: Attagene CIS-FACTORIAL HepG2 Assay for human Forkhead box A2 (FOXA2) (AID 2282942); conditions: HepG2 cis-reporter transcription factor activity, 24 h; actives raise or lower the signal
Summary of the method: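 Transient MRTU transfection of HepG2 liver cells; 24 h treatment; total RNA → oligo(dT) RT → PCR → FAM primer extension → HpaI cut → CE. Bidirectional fit vs DMSO.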

[4] = ATG_FoxO_CIS: Attagene CIS-FACTORIAL HepG2 Assay for human Forkhead box O (FoxO) (AID 2282943); conditions: HepG2 Attagene cis-reporter, FoxO element, mRNA; actives raise or lower the signal
Summary of the method: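 Human hepatoma HepG2 cells carry transiently introduced reporter transcription units controlled by cis promoter elements. Chemical treatment lasted 24 h, and mRNA signal was compared with DMSO.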

[5] = ATG_GATA_CIS: Attagene CIS-FACTORIAL HepG2 Assay for human GATA Binding Protein (AID 2282944); conditions: HepG2 GATA cis-element reporter, Attagene multiplex mRNA; actives raise or lower the signal
Summary of the method: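 Transient MRTU transfection, HepG2, 24 h compound exposure. Total RNA → oligo(dT) RT → PCR → 6-FAM primer extension → HpaI cut → CE. Bidirectional fit vs DMSO.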

[6] = ATG_GLI_CIS: Attagene CIS-FACTORIAL HepG2 Assay for human Zinc Finger Protein GLI1 (AID 2282945); conditions: HepG2, Attagene cis-factorial reporter mRNA, GLI element; actives raise or lower the signal
Summary of the method: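 Bidirectional curve fits relative to DMSO, using reporter mRNA levels from RT-PCR plus capillary electrophoresis. Cells were HepG2 transiently carrying cis-regulated reporter constructs, harvested 24 h after dosing.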

[7] = molecular target: Bile acid receptor (Homo sapiens) (UniProt Q96RI1); experiment: ATG_IR1_CIS: Attagene CIS-FACTORIAL HepG2 Assay for human Nuclear Receptor Subfamily 1 Group H Member 4 (NR1H4), IR1 submotif (AID 2282946); conditions: IR1 reporter transcription, actives raise or lower the signal
Summary of the method: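 Cells (human HepG2) carry transiently transfected cis-promoter reporter transcription units. Compounds are incubated 24 h, total RNA is reverse-transcribed and amplified, and labelled fragments are resolved by capillary electrophoresis. Curves use DMSO as baseline.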

[8] = ATG_GRE_CIS: Attagene CIS-FACTORIAL HepG2 Assay for human Glucocorticoid Response Elements (GRE) (AID 2282947); conditions: HepG2 GRE cis-reporter, Attagene multiplex mRNA; actives raise or lower the signal
Summary of the method: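 Transient MRTU transfection of human HepG2 liver cells; cis-regulated reporters report endogenous factors. 24 h dosing → RNA isolation → RT-PCR → 6-FAM primer extension → HpaI cut → CE fragment analysis. Bidirectional fit, DMSO negative control.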

[9] = ATG_ISRE_CIS: Attagene CIS-FACTORIAL HepG2 Assay for human Interferon Regulatory Factor 1 (IRF1) binding to an Interferon-Stimulated Response Element (ISRE) (AID 2282948); conditions: HepG2 ISRE cis-reporter (Attagene), mRNA transcription readout; actives raise or lower the signal
Summary of the method: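 Cell-based cis-reporter assay; HepG2; 24 h exposure; reporter mRNA by RT-PCR plus capillary electrophoresis fluorescence; activity in either direction scored relative to DMSO.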

[10] = ATG_M_32_CIS: Attagene CIS-FACTORIAL HepG2 Assay for M32 Transcription Factor (Internal Marker) (AID 2282949); conditions: HepG2 Attagene cis-factorial M32 reporter, mRNA; actives raise or lower the signal;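 further: background control marker of the multiplexed CIS panel rather than a real target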
Summary of the method: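 Fluorescent capillary electrophoresis peaks of HpaI-digested, FAM-labelled RT-PCR reporter products give the signal. Source: transiently transfected human liver HepG2 cells, 24 h after chemical dosing; bidirectional fitting against DMSO.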

[11] = ATG_M_06_CIS: Attagene CIS-FACTORIAL HepG2 Assay for M06 Transcription Factor (Internal Marker) (AID 2282950); conditions: HepG2 Attagene CIS-FACTORIAL M06 internal marker reporter; actives raise or lower the signal
Summary of the method: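 Read-out is fluorescence of labelled reporter cDNA fragments resolved by capillary electrophoresis after RT-PCR. Cells: HepG2 carrying transfected cis-promoter reporter units, treated 24 h. Gain or loss of signal fitted relative to DMSO.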

[12] = molecular target: Hypoxia-inducible factor 1-alpha (Homo sapiens) (UniProt Q16665); experiment: ATG_HIF1a_CIS: Attagene CIS-FACTORIAL HepG2 Assay for human Hypoxia Inducible Factor 1 (HIF1A) (AID 2282951); conditions: HepG2 Attagene cis-factorial HIF1a reporter transcription; actives raise or lower the signal
Summary of the method: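 Transient MRTU transfection of human HepG2 liver cells, 24 h compound treatment, then total RNA isolation, oligo(dT) reverse transcription, PCR amplification, fluorescent labelling and capillary electrophoresis of reporter fragments. Gain or loss relative to DMSO.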

[13] = molecular target: Hepatocyte nuclear factor 6 (Homo sapiens) (UniProt Q9UBC0); experiment: ATG_HNF6_CIS: Attagene CIS-FACTORIAL HepG2 Assay for human Hepatocyte Nuclear Factor 6 (HNF6) (AID 2282952); conditions: HepG2 Attagene cis-factorial HNF6 reporter transcription; actives raise or lower the signal
Summary of the method: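 Multiplexed mRNA reporter assay in transfected HepG2; 24 h dosing; RT-PCR plus capillary electrophoresis fluorescence; DMSO-referenced bidirectional curve fitting.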

[14] = molecular target: Heat shock factor protein 1 (Homo sapiens) (UniProt Q00613); experiment: ATG_HSE_CIS: Attagene CIS-FACTORIAL HepG2 Assay for human Heat Shock Transcription Factor 1 (HSE) (AID 2282953); conditions: HepG2 HSE cis-reporter, Attagene RNA transcription; actives raise or lower the signal
Summary of the method: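 HepG2, transient MRTU transfection, cis-promoter reporters (endogenous TF activity). 24 h compound. RNA → oligo(dT) RT → PCR → 6-FAM primer extension → HpaI cut → CE. Bidirectional fit vs DMSO.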

[15] = ATG_MRE_CIS: Attagene CIS-FACTORIAL HepG2 Assay for human Metal Responsive Element (MRE) (AID 2282954); conditions: HepG2 MRE cis-reporter transcription, Attagene multiplex; actives raise or lower the signal
Summary of the method: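 Transient MRTU transfection of HepG2 (FuGene 6); 24 h dosing; total RNA → oligo(dT) RT, PCR, 6-FAM primer extension, HpaI cut, CE. Bidirectional fit vs DMSO.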

[16] = ATG_PBREM_CIS: Attagene CIS-FACTORIAL HepG2 Assay for human Phenobarbital-responsive Enhancer Module (PBREM) (AID 2282955); conditions: HepG2 PBREM cis-reporter, Attagene multiplexed transcription; actives raise or lower the signal
Summary of the method: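 Endogenous transcription factors in human liver HepG2 cells drive a PBREM cis-element reporter, whose transcript level after 24 h treatment is quantified by RT-PCR with capillary electrophoresis; activity fitted in both directions against DMSO.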

[17] = molecular target: Paired box protein Pax-6 (Homo sapiens) (UniProt P26367); experiment: ATG_Pax6_CIS: Attagene CIS-FACTORIAL HepG2 Assay for human Paired Box 6 (PAX6) (AID 2282956); conditions: HepG2 CIS-FACTORIAL PAX6 reporter transcription, RNA readout; actives raise or lower the signal
Summary of the method: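 Multiplexed cis-reporter HepG2 system; 24 h treatment; reporter mRNA read by RT-PCR/CE fluorescence; bidirectional fit vs DMSO.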

[18] = ATG_PPRE_CIS: Attagene CIS-FACTORIAL HepG2 Assay for human Peroxisome Proliferator-activated Response Element (PPRE) (AID 2282958); conditions: HepG2 PPRE cis-element reporter, Attagene transcription factor profiling; actives raise or lower the signal
Summary of the method: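 HepG2, transient MRTU transfection (cis promoter elements, endogenous TFs). 24 h dosing. RNA → oligo(dT) RT → PCR → 6-FAM primer extension → HpaI digest → CE. Bidirectional fit vs DMSO.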

[19] = ATG_RORE_CIS: Attagene CIS-FACTORIAL HepG2 Assay for human RAR-related Orphan Receptor Element (RORE) (AID 2282959); conditions: HepG2 Attagene cis-factorial RORE reporter, mRNA; actives raise or lower the signal
Summary of the method: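 Transient MRTU transfection of human HepG2 liver cells (FuGene 6); 24 h compound exposure; TriZol RNA, oligo(dT) RT, PCR, FAM labeling, HpaI cut, CE fragment analysis. DMSO = negative control/baseline.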

[20] = ATG_PXRE_CIS: Attagene CIS-FACTORIAL HepG2 Assay for human Pregnane X Receptor Element (PXRE) (AID 2282957); conditions: HepG2 Attagene CIS-FACTORIAL PXRE reporter, mRNA; actives raise or lower the signal
Summary of the method: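 Cells: HepG2, transiently transfected reporter units under cis promoter control. Exposure: 24 h. Detection: reporter mRNA via RT-PCR/CE fluorescence; bidirectional fitting, DMSO-referenced.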

Measured: AC50

Hepatocyte nuclear factor 3-beta (Homo sapiens), sequence (Q9Y261 whole entry, looked up): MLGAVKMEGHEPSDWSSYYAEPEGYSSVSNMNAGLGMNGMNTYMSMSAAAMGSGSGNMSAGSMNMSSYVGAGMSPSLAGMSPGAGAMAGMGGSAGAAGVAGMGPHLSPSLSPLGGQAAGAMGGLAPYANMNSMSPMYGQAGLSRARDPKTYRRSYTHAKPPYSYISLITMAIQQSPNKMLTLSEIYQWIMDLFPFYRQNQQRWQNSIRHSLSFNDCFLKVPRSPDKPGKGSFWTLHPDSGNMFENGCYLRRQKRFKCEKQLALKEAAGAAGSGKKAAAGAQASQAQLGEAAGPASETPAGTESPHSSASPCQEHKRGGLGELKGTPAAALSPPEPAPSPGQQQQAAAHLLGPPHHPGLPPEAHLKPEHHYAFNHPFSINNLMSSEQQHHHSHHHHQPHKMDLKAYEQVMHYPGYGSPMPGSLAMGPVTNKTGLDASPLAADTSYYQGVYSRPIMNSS
Bile acid receptor (Homo sapiens), sequence (Q96RI1 whole entry, looked up, the tested form may be a part): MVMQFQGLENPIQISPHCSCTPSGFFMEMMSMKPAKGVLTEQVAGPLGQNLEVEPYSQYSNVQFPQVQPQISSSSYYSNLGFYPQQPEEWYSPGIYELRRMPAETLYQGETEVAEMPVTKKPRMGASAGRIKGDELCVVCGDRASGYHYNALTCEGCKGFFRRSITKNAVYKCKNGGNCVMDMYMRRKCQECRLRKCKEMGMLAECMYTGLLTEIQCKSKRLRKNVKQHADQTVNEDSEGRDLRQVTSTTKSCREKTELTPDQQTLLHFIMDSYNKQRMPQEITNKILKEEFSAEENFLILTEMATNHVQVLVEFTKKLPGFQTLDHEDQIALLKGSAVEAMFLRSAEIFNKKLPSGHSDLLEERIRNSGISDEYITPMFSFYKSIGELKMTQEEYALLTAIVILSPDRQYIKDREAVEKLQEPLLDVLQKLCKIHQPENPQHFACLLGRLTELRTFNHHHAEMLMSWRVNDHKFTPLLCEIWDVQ
Hypoxia-inducible factor 1-alpha (Homo sapiens), sequence (Q16665 whole entry, looked up, the tested form may be a part): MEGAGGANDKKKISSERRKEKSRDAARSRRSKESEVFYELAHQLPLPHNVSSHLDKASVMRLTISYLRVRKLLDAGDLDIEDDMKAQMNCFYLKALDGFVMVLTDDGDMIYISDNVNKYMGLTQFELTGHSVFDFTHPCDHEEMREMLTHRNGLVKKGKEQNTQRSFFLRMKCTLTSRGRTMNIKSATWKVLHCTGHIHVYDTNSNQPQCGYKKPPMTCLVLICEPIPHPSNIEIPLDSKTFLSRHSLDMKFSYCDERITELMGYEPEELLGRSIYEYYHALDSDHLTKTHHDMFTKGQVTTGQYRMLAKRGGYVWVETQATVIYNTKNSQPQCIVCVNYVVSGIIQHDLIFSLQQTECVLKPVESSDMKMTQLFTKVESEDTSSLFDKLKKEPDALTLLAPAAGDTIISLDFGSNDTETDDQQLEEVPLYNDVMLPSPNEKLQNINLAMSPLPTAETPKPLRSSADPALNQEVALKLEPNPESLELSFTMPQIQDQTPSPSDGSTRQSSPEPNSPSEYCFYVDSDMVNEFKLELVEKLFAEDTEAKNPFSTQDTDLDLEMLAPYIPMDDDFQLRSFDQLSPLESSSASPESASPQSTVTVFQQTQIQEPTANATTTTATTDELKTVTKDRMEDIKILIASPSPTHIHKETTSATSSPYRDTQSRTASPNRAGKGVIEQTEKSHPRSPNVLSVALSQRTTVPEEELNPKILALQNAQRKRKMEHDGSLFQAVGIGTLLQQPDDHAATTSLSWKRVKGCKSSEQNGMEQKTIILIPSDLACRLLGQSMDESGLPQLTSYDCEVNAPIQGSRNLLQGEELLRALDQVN
Paired box protein Pax-6 (Homo sapiens), sequence (P26367 whole entry, looked up): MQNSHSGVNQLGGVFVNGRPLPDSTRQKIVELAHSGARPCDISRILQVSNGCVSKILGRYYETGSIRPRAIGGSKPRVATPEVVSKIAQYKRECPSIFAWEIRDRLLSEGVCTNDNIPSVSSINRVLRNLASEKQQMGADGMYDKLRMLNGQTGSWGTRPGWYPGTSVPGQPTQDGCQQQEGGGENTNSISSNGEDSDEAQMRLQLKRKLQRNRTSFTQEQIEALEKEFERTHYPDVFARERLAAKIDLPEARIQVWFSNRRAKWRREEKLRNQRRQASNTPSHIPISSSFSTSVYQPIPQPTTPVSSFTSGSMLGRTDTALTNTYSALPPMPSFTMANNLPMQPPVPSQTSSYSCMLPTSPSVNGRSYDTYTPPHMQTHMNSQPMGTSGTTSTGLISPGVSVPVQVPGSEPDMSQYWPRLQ
Heat shock factor protein 1 (Homo sapiens), sequence (Q00613 whole entry, looked up): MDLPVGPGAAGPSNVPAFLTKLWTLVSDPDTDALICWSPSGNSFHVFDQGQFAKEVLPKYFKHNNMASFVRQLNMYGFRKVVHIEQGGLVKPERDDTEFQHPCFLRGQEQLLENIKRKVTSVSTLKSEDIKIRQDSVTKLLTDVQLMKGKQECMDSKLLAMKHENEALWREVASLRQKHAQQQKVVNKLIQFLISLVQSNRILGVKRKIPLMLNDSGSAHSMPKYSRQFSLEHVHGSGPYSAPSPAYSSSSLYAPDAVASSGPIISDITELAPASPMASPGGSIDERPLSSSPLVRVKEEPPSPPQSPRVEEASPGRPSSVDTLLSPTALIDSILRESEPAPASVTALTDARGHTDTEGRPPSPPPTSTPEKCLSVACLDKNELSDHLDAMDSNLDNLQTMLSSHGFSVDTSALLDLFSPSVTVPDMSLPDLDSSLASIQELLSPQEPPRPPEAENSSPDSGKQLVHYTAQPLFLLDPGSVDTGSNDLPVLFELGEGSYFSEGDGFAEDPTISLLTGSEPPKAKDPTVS
Hepatocyte nuclear factor 6 (Homo sapiens), sequence (Q9UBC0 whole entry, looked up): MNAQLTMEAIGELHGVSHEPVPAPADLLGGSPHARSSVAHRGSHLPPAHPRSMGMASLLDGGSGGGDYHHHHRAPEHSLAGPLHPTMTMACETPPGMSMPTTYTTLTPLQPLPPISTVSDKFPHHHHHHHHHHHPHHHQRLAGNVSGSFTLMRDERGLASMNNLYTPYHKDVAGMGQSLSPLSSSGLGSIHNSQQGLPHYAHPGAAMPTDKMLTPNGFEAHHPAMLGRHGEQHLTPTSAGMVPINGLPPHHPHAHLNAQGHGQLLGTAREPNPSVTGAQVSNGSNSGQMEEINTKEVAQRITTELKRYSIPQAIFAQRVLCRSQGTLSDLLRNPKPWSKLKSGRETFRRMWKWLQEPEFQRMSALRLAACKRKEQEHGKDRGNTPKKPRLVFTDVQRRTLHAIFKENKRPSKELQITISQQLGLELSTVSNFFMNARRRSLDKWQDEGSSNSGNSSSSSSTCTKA

CC(C)(COCC1CO1)COCC1CO1 (centres undefined)
active: [15] 100 µM
inactive: [1] | [2] | [3] | [4] | [5] | [6] | [7] | [8] | [9] | [10] | [11] | [12] | [13] | [14] | [16] | [17] | [18] | [19]

COC(=O)c1cc(Oc2ccc(Cl)cc2Cl)ccc1[N+](=O)[O-]
inactive: [2] | [3] | [4] | [5] | [6] | [7] | [8] | [9] | [10] | [11] | [13] | [14] | [17]
active: [1] 39100 nM | [12] 21300 nM | [15] 17.9 µM | [16] 11800 nM | [20] 5.12 µM | [18] 10.2 µM | [19] 16600 nM

O=c1oc2ccccc2c(O)c1C(CC(O)c1ccc(-c2ccc(Br)cc2)cc1)c1ccccc1 (centres undefined)
active: [6] 46300 nM | [7] 50.1 µM and 43.6 µM | [9] 24900 nM | [12] 14600 nM | [14] 48.7 µM and 59.6 µM | [15] 40.3 µM and 31.9 µM | [16] 31700 nM | [17] 46.5 µM and 31.9 µM | [20] 8.03 µM and 7.59 µM | [18] 10.8 µM and 227 nM
inactive: [1] | [2] | [3] | [4] | [5] | [6] | [8] | [9] | [10] | [11] | [12] | [13] | [16] | [19]

Nc1ccc(Br)cc1
inactive: [1] | [2] | [3] | [4] | [5] | [6] | [7] | [8] | [9] | [10] | [11] | [12] | [13] | [14] | [15] | [16] | [17] | [20] | [18] | [19]

O=NN1CCCCCCC1
inactive: [1] | [2] | [3] | [4] | [5] | [6] | [7] | [8] | [9] | [10] | [11] | [12] | [13] | [14] | [15] | [16] | [17]

C=CC(=O)[O][Sn]([CH2]CCC)([CH2]CCC)[CH2]CCC
active: [1] 14.6 nM | [3] 694 nM | [5] 536 nM | [6] 602 nM | [7] 95.6 nM | [8] 412 nM | [13] 657 nM | [14] 645 nM | [15] 0.412 µM | [16] 321 nM | [17] 520 nM | [20] 0.744 µM
inactive: [2] | [4] | [9] | [10] | [11] | [12] | [19]
